The source of these data is PubChem BioAssay (Tox21).

Records with an inconclusive call do not appear. A call without a number means that no potency is given here. A number with no mark means an inactive call. Calls of active or inactive are those of the source. Calls come from the whole dose curve. Where a SMILES comes first, the peptide text is derived from it. [ ]: non-standard residue; d: D form. pGlu = O=C1CC[C@@H](C(=O)O)N1

Sequence of Thyrotropin receptor (Homo sapiens) (P16473 whole entry, looked up): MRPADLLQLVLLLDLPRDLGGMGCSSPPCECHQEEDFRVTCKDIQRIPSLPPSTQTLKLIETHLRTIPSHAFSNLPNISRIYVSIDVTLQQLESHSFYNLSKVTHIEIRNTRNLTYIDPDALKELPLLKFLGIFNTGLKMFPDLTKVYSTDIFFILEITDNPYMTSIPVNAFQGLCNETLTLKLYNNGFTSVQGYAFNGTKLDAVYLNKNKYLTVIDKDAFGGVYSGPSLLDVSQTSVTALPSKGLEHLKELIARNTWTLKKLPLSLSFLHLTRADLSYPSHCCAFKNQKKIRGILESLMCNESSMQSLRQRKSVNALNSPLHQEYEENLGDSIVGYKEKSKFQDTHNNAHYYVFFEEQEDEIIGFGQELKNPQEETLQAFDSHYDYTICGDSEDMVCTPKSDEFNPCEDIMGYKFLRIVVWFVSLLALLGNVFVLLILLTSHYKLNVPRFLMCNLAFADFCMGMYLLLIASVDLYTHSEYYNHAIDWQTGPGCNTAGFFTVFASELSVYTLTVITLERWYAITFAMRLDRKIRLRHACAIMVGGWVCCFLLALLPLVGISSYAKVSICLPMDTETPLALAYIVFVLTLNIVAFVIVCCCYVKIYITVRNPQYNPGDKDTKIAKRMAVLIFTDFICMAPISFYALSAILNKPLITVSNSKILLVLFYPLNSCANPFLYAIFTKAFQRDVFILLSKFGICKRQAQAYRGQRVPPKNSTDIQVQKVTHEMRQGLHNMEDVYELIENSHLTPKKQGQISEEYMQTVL

The first assay addresses Thyrotropin receptor (Homo sapiens) (UniProt P16473). The assay is described as follows: qHTS assay to identify small molecule agonists of the thyroid stimulating hormone receptor (TSHR) signaling pathway (AID 1224843). Note: nearly all actives have a fitted effect of over 45% in size. The conditions noted are these: TSHR-HEK293 cells, cAMP HTRF, agonist mode, 30 min; series mostly up to 92.4 µM. Put shortly:
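Steps: seed 800 TSHR-HEK293 cells per well; add test compound and hold 30 min at ambient temperature; dispense cAMP-d2 then anti-cAMP cryptate; incubate 1 h at ambient; measure fluorescence intensity.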
In general terms: In qHTS, concentration-response curves come from the screen itself.
Regarding `O=C(O)CCSCCC(=O)O`, the Potency result is “inactive”.
With `O=Cc1cccc(Br)c1`, the Potency result is “inactive”.
The same measure, in the same setting: in the case of `Cc1ccc(C(=O)c2ccc(CC(=O)O)n2C)cc1` it was “inactive”; in that of `CCCCCCCCCCCCCCCCCCO`, “inactive”.
As to `CCN(C=O)CC`, the Potency result was “inactive”.
The same measure, in the same setting: in the case of `COc1ccc2cc1Oc1cc3c(cc1OC)CC[N+](C)(C)[C@H]3Cc1ccc(cc1)Oc1c(OC)c(OC)cc3c1[C@@H](C2)[N+](C)(C)CC3` it was “inactive”.
`CC(C)C[C@@H](N)C(=O)O`: the activation is -1.78% [at 19 µM].
With `O=C(O)CC(C(=O)O)S(=O)(=O)O` (centres undefined), the Potency result was “inactive”.
`CC1(C)OC[C@@H](COC(=O)CCc2ccc(OC[C@@H](O)CNCCNC(=O)N3CCOCC3)cc2)O1`: the Potency entry was “inactive”.
The same measure, in the same setting: next, `CC(CC=O)CC(C)(C)C` (centres undefined): “inactive”; `NC(CCC(=O)O)C(=O)O` (centres undefined): “inactive”.
Still for that read-out and setting: in the case of `CCOC(=O)C(=O)CCCCCCl` it was “inactive”.
Take `Clc1cc(Cl)cc(Cl)c1`: the Potency result is “inactive”.
Turning to `CO/N=C(\C(=O)N[C@@H]1C(=O)N2C(C(=O)O)=C(CSc3nc(=O)c(O)nn3C)CS[C@H]12)c1csc(N)n1`, the Potency result was “inactive”.
On the same count and under the same terms, next, `CCNC(=O)[C@@H]1CCCN1C(=O)[C@H](CCCN=C(N)N)NC(=O)[C@H](CC(C)C)NC(=O)CNC(=O)[C@H](Cc1ccc(O)cc1)NC(=O)[C@H](CO)NC(=O)[C@H](Cc1c[nH]c2ccccc12)NC(=O)[C@H](Cc1cnc[nH]1)NC(=O)[C@@H]1CCC(=O)N1` ([pGlu]HWSYGLRP-NHEt): “inactive”.
Regarding `CCCO[Si](OCCC)(OCCC)OCCC`, the Potency result is “inactive”.
Still for that read-out and setting: in the case of `CCCCCCCCCCCCSC` it was “inactive”; in that of `CC(C)(C)c1ccc(-c2ccc(C(C)(C)C)cc2)cc1`, “inactive”.
Still for that read-out and setting: in the case of `CC(C#N)(CCC(=O)O)N=NC(C)(C#N)CCC(=O)O` (centres undefined) it was “inactive”.
The same measure, in the same setting: next, `CC(=O)Nc1ccc(OCC(O)CNC(C)C)cc1` (centres undefined): “inactive”; `CCCCOCCOC(=O)CCCCCCCCC(=O)OCCOCCCC`: “inactive”.
For the molecule `CC(C)C(=O)OC(=O)C(C)C`, the Potency result was “inactive”.
Same read-out and setting: in the case of `CCCOC(=O)CC` it was “inactive”; in that of `COc1cc(C)nc(-n2nc(C)cc2OC)n1`, “inactive”; in that of `[O-][n+]1cccc(CO)c1`, “inactive”.
The same measure, in the same setting: next, `O=S(=O)(O)c1cccc2c(S(=O)(=O)O)cccc12`: “inactive”; `CCCCCC(=O)OCCc1ccccc1`: “inactive”.
The same measure, in the same setting: next, `COc1ccccc1OCC1CNC(=O)O1` (centres undefined): “inactive”.
For the molecule `CCCCCC(C)N` (centres undefined), the Potency entry was “inactive”.
Same read-out and setting: in the case of `COC(=O)C1=C(C)NC(C)=C(C(=O)OC(C)C)C1c1cccc2nonc12` (centres undefined) it was “inactive”.
On the same count and under the same terms, in the case of `CCC(C(=O)NC(=O)NC(C)=O)c1ccccc1` (centres undefined) it was “inactive”; in that of `C=CCOCC(O)CO` (centres undefined), “inactive”.
On the same count and under the same terms, in the case of `CC(=O)Oc1cccc(C)c1` it was “inactive”.

System in another assay: not listed separately
Nature of the assay: qHTS assay to identify small molecule agonists of the hypoxia (HIF-1) signaling pathway - cell viability counter screen (AID 1224844). Note: nearly all actives have a fitted effect of over 50% in size. To be noted: HRE-bla ME-180 viability, CellTiter-Glo luminescence, 17 h; series mostly up to 76.8 µM. Summed up:
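Tox21 10K compounds were added to HRE-bla ME-180 cells (0.5% dialyzed FBS) and incubated 17 hrs at 37C; ATP-based CellTiter-Glo luminescence then reported cell viability in the same wells.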
Regarding `CCCCCCC#CC(=O)OC`, the Potency result is “inactive”.
Take `O=C(O)CCSCCC(=O)O`: the Potency entry was “inactive”.
On the same count and under the same terms, in the case of `Cc1ccc(C(=O)c2ccc(CC(=O)O)n2C)cc1` it was “inactive”.
Still for that read-out and setting: next, `CCCCCCCCCCCCCCCCCCO`: “inactive”.
The same measure, in the same setting: in the case of `COc1ccc2cc1Oc1cc3c(cc1OC)CC[N+](C)(C)[C@H]3Cc1ccc(cc1)Oc1c(OC)c(OC)cc3c1[C@@H](C2)[N+](C)(C)CC3` it was “inactive”.
Consider `Cc1ccc(C(=O)c2ccccc2)cc1`, for which the Potency result is “inactive”.
With `CC(C)C[C@@H](N)C(=O)O`, the activity change, negative = cytotoxicity was 2.77% [at 15.8 µM].
For `O=C(O)CC(C(=O)O)S(=O)(=O)O` (centres undefined), the Potency entry was “inactive”.
Still for that read-out and setting: next, `CC1(C)OC[C@@H](COC(=O)CCc2ccc(OC[C@@H](O)CNCCNC(=O)N3CCOCC3)cc2)O1`: “inactive”; `CC(CC=O)CC(C)(C)C` (centres undefined): “inactive”.
Still for that read-out and setting: in the case of `NC(CCC(=O)O)C(=O)O` (centres undefined) it was “inactive”.
Turning to `CCOC(=O)C(=O)CCCCCCl`, the Potency result is “inactive”.
Same read-out and setting: next, `Clc1cc(Cl)cc(Cl)c1`: “inactive”.
On the same count and under the same terms, next, `CO/N=C(\C(=O)N[C@@H]1C(=O)N2C(C(=O)O)=C(CSc3nc(=O)c(O)nn3C)CS[C@H]12)c1csc(N)n1`: “inactive”; `CCCO[Si](OCCC)(OCCC)OCCC`: “inactive”.
Regarding `CCCCCCCCCCCCSC`, the Potency result is “inactive”.
Still for that read-out and setting: next, `CC(C)(C)c1ccc(-c2ccc(C(C)(C)C)cc2)cc1`: “inactive”.
The same measure, in the same setting: next, `CC(C#N)(CCC(=O)O)N=NC(C)(C#N)CCC(=O)O` (centres undefined): “inactive”; `NCCCC[C@H](N[C@@H](CCc1ccccc1)C(=O)O)C(=O)N1CCC[C@H]1C(=O)O`: “inactive”; `CC(=O)Nc1ccc(OCC(O)CNC(C)C)cc1` (centres undefined): “inactive”.
Still for that read-out and setting: next, `CCCCOCCOC(=O)CCCCCCCCC(=O)OCCOCCCC`: “inactive”.
On to `CC(C)C(=O)OC(=O)C(C)C`, for which the Potency entry is “inactive”.
In the case of `CCCOC(=O)CC`, the Potency result was “inactive”.
Regarding `O=[N+]([O-])c1ccc(/C=N\O)o1`, the Potency result is “inactive”.
With `[O-][n+]1cccc(CO)c1`, the Potency entry was “inactive”.
The same measure, in the same setting: in the case of `O=S(=O)(O)c1cccc2c(S(=O)(=O)O)cccc12` it was “inactive”.
The same measure, in the same setting: next, `CCCCCC(=O)OCCc1ccccc1`: “inactive”.
As to `COc1ccccc1OCC1CNC(=O)O1` (centres undefined), the Potency entry was “inactive”.
Same read-out and setting: next, `COC(=O)C1=C(C)NC(C)=C(C(=O)OC(C)C)C1c1cccc2nonc12` (centres undefined): “inactive”; `CCC(C(=O)NC(=O)NC(C)=O)c1ccccc1` (centres undefined): “inactive”.
On the same count and under the same terms, in the case of `CC[C@H]1OC(=O)[C@H](C)[C@@H](O[C@H]2C[C@@](C)(OC)[C@@H](O)[C@H](C)O2)[C@H](C)[C@@H](O[C@@H]2O[C@H](C)C[C@H](N(C)C)[C@H]2O)[C@](C)(OC)C[C@@H](C)C(=O)[C@H](C)[C@@H](O)[C@]1(C)O` it was “inactive”.
